Experimental data taken from PubChem BioAssay (NCI).
This is part of a sample that, as a whole, favours compounds with a hit. Of some 83,000 tested, about 20% had one in any assay.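 96-well plates, one dose, 48 hours. Percent growth reported; active if below 10.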 The source made the active and inactive calls.

Legend:
Test in all cases: NCI-60 one-dose screen, 48 h (100 = growth as untreated, 0 = no growth, -100 = all killed)
Settings in all cases: 10 µM unless noted
HCT-15 colon = tested on: HCT-15 colon
HT29 colon = tested on: HT29 colon
SNB-75 CNS = tested on: SNB-75 CNS
SNB-19 CNS = tested on: SNB-19 CNS
U251 CNS = tested on: U251 CNS
PC-3 prostate = tested on: PC-3 prostate
UACC-62 melanoma = tested on: UACC-62 melanoma
LOX IMVI melanoma = tested on: LOX IMVI melanoma
SK-MEL-28 melanoma = tested on: SK-MEL-28 melanoma
SK-MEL-2 melanoma = tested on: SK-MEL-2 melanoma
EKVX NSCLC = tested on: EKVX NSCLC
SN12C renal = tested on: SN12C renal
UO-31 renal = tested on: UO-31 renal
TK-10 renal = tested on: TK-10 renal
ACHN renal = tested on: ACHN renal
A498 renal = tested on: A498 renal
CCRF-CEM leukemia = tested on: CCRF-CEM leukemia
MOLT-4 leukemia = tested on: MOLT-4 leukemia
CAKI-1 renal = tested on: CAKI-1 renal

Measured: growth

CN1CCN(c2nc(NCCCNc3ccnc4cc(Cl)ccc34)c3ccccc3n2)CC1
active: HT29 colon 6.44% | U251 CNS 2% | UACC-62 melanoma -65.7% | LOX IMVI melanoma -43.8% | SK-MEL-28 melanoma -48.5%
inactive: HCT-15 colon 52.7% | SNB-75 CNS 79.6% | SNB-19 CNS 45.4% | PC-3 prostate 43.4% | SK-MEL-2 melanoma 80.7% | EKVX NSCLC 77.3% | SN12C renal 57.2% | UO-31 renal 37.3% | TK-10 renal 116% | ACHN renal 50% | A498 renal 72.1% | CCRF-CEM leukemia 18.6% | MOLT-4 leukemia 18.6%

CN(C)c1ccc(NC(=O)c2ccc(/C=C/C(=O)c3ncc[nH]3)cc2)cc1
inactive: HCT-15 colon 16.2% | HT29 colon 11.6% | SNB-75 CNS 68.7% | SNB-19 CNS 28.3% | U251 CNS 11.8% | PC-3 prostate 68.1% | UACC-62 melanoma 70.5% | LOX IMVI melanoma 14.7% | SK-MEL-28 melanoma 95.3% | SK-MEL-2 melanoma 92% | EKVX NSCLC 73% | SN12C renal 44.9% | UO-31 renal 37.9% | TK-10 renal 74% | ACHN renal 71.4% | A498 renal 94.1% | MOLT-4 leukemia 27.1%
active: CCRF-CEM leukemia 4.98%

Clc1ccc2c(NCCCCNc3nc(N4CCOCC4)nc4ccccc34)ccnc2c1
inactive: HCT-15 colon 22.9% | SNB-75 CNS 79% | SNB-19 CNS 14.7% | PC-3 prostate 38.9% | UACC-62 melanoma 99.1% | SK-MEL-28 melanoma 119% | SK-MEL-2 melanoma 103% | EKVX NSCLC 45.2% | A498 renal 90.4% | MOLT-4 leukemia 17.6%
active: HT29 colon -26.4% | U251 CNS -59.6% | LOX IMVI melanoma -66.6% | SN12C renal -8.57% | UO-31 renal -89.7% | TK-10 renal -63.1% | ACHN renal -67.5% | CCRF-CEM leukemia -21.7%

Cn1ccnc1C(=O)/C=C/c1ccc(CC(=O)Nc2ccccc2)cc1
inactive: SNB-75 CNS 11.3% | SNB-19 CNS 10.3% | PC-3 prostate 25.7% | UACC-62 melanoma 26.7% | SK-MEL-28 melanoma 55% | SK-MEL-2 melanoma 54.6% | EKVX NSCLC 17.6% | SN12C renal 16.1% | UO-31 renal 16% | TK-10 renal 17.6% | ACHN renal 29% | A498 renal 44.9%
active: HCT-15 colon 6.26% | HT29 colon 5.1% | U251 CNS 7.03% | LOX IMVI melanoma 8.77% | CCRF-CEM leukemia 2.06% | MOLT-4 leukemia -1.23%

O=C(Cc1ccc(/C=C/C(=O)c2ncc[nH]2)cc1)Nc1ccccc1
inactive: HCT-15 colon 12.9% | SNB-75 CNS 58.4% | SNB-19 CNS 22.6% | U251 CNS 11.3% | PC-3 prostate 57.1% | UACC-62 melanoma 68.5% | LOX IMVI melanoma 10.1% | SK-MEL-28 melanoma 98.9% | SK-MEL-2 melanoma 82.8% | EKVX NSCLC 64.6% | SN12C renal 21.8% | UO-31 renal 31.3% | TK-10 renal 49.1% | ACHN renal 76% | A498 renal 83.5% | MOLT-4 leukemia 29.1%
active: HT29 colon 4.83% | CCRF-CEM leukemia 3.9%

CC(C)(C)c1cc(/C=N\NC(=O)/C=C/C=C/c2ccc3c(c2)OCO3)c(O)c(C(C)(C)C)c1
inactive: HCT-15 colon 63.7% | HT29 colon 92% | SNB-75 CNS 31.9% | SNB-19 CNS 85.5% | U251 CNS 84% | PC-3 prostate 69.1% | UACC-62 melanoma 71.5% | LOX IMVI melanoma 61.7% | SK-MEL-28 melanoma 85.8% | SK-MEL-2 melanoma 89% | EKVX NSCLC 75% | SN12C renal 87.6% | UO-31 renal 55.1% | ACHN renal 75.9% | CAKI-1 renal 71.9% | CCRF-CEM leukemia 55.7% | MOLT-4 leukemia 74.7%

COc1cc2c(cc1OC)C(Sc1ccc(SC)cc1)c1c(nc(N)c(C#N)c1N)O2 (stereo not given)
active: HCT-15 colon -71.5% | HT29 colon -55.2% | SNB-75 CNS -54.5% | SNB-19 CNS -77.9% | U251 CNS -99.3% | PC-3 prostate -75.8% | UACC-62 melanoma -61.3% | LOX IMVI melanoma -96.3% | SK-MEL-28 melanoma -55.5% | SK-MEL-2 melanoma -63.7% | EKVX NSCLC -45.6% | SN12C renal -88% | UO-31 renal -99.7% | TK-10 renal -95.7% | ACHN renal -86.4% | A498 renal -6.98% | CCRF-CEM leukemia -32.7% | MOLT-4 leukemia -26.3%

O=C1c2ccccc2OC=C(c2ccccc2)N1CCCCNc1ccc(S(=O)(=O)Nc2ncccn2)cc1
inactive: HCT-15 colon 96.1% | HT29 colon 100% | SNB-75 CNS 80% | SNB-19 CNS 101% | U251 CNS 91.1% | PC-3 prostate 76.4% | UACC-62 melanoma 86.8% | LOX IMVI melanoma 92.7% | SK-MEL-28 melanoma 108% | SK-MEL-2 melanoma 99.1% | EKVX NSCLC 90% | SN12C renal 99.1% | UO-31 renal 85.7% | TK-10 renal 96.6% | ACHN renal 100% | A498 renal 80.2% | CCRF-CEM leukemia 75.6% | MOLT-4 leukemia 85.3%

CN(C)c1ccc(N=Nc2ccccn2)c(O)c1
inactive: HCT-15 colon 31.6% | HT29 colon 24.1% | SNB-75 CNS 42.7% | SNB-19 CNS 18.6% | U251 CNS 11.7% | PC-3 prostate 33.8% | SK-MEL-28 melanoma 32.8% | SK-MEL-2 melanoma 27.1% | EKVX NSCLC 17% | SN12C renal 11.3% | TK-10 renal 38.9% | A498 renal 48.2%
active: UACC-62 melanoma -28.3% | LOX IMVI melanoma 8.14% | UO-31 renal -8.47% | ACHN renal 6.69% | CCRF-CEM leukemia 2.26% | MOLT-4 leukemia 2.31%

CNC(=O)c1cc(Oc2ccc(NC(=O)Nc3ccc(Cl)c(SC)c3)c(F)c2)ccn1
inactive: HCT-15 colon 50% | HT29 colon 30% | SNB-75 CNS 71% | SNB-19 CNS 75% | U251 CNS 56% | PC-3 prostate 34.2% | UACC-62 melanoma 28% | LOX IMVI melanoma 37.7% | SK-MEL-28 melanoma 56.7% | SK-MEL-2 melanoma 21.6% | EKVX NSCLC 32.4% | UO-31 renal 42.6% | TK-10 renal 55.3% | ACHN renal 52.6% | CAKI-1 renal 70.1% | A498 renal 41.3% | CCRF-CEM leukemia 40.7% | MOLT-4 leukemia 22.8%

Cc1cc(N2CCCCCC2)nc(NC2CCCC(Nc3ccnc4cc(Cl)ccc34)C2)n1 (stereo not given)
active: HCT-15 colon -87.4% | HT29 colon -82.9% | SNB-75 CNS -78.7% | SNB-19 CNS -54.5% | U251 CNS -94.8% | PC-3 prostate -88.1% | UACC-62 melanoma -84.3% | LOX IMVI melanoma -93.1% | SK-MEL-28 melanoma -83.5% | SK-MEL-2 melanoma -82.2% | EKVX NSCLC -27.5% | SN12C renal -90.7% | UO-31 renal -93.5% | TK-10 renal -81.2% | ACHN renal -98.6% | A498 renal -74.7% | CCRF-CEM leukemia -29.2% | MOLT-4 leukemia -51.8%

N#Cc1nnn(-c2ccc(S(N)(=O)=O)cc2)c1NC(=O)CCl
inactive: HCT-15 colon 96% | HT29 colon 102% | SNB-75 CNS 85.5% | SNB-19 CNS 96.3% | U251 CNS 92.3% | PC-3 prostate 89.7% | UACC-62 melanoma 96.6% | LOX IMVI melanoma 94.6% | SK-MEL-28 melanoma 104% | SK-MEL-2 melanoma 106% | EKVX NSCLC 91.4% | SN12C renal 88.3% | UO-31 renal 86.5% | TK-10 renal 96.4% | ACHN renal 108% | A498 renal 91.5% | CCRF-CEM leukemia 88.8% | MOLT-4 leukemia 92.4%

COc1ccc(O)c(N=Nc2nccs2)c1
inactive: HCT-15 colon 67.3% | HT29 colon 79.7% | SNB-75 CNS 91% | SNB-19 CNS 94.9% | U251 CNS 54.4% | PC-3 prostate 67.3% | UACC-62 melanoma 89.8% | LOX IMVI melanoma 60.9% | SK-MEL-28 melanoma 115% | SK-MEL-2 melanoma 91.6% | EKVX NSCLC 54.3% | SN12C renal 99.4% | UO-31 renal 61.1% | TK-10 renal 106% | ACHN renal 28.7% | A498 renal 88.4%
active: CCRF-CEM leukemia 3.48% | MOLT-4 leukemia 7.26%

O=C1c2cc3c(cc2-c2c1c1ccc(F)cc1c(=O)n2CCCNCCO)OCO3
active: HCT-15 colon -41.8% | HT29 colon -74.3% | SNB-75 CNS -98.5% | SNB-19 CNS -21.9% | U251 CNS -82.8% | PC-3 prostate -41.9% | UACC-62 melanoma -60.5% | LOX IMVI melanoma -88.3% | SK-MEL-28 melanoma -13.8% | SK-MEL-2 melanoma -46.1% | EKVX NSCLC -14% | SN12C renal -60.4% | UO-31 renal -72.2% | ACHN renal -52.7% | CAKI-1 renal -7.53% | A498 renal -95.9% | CCRF-CEM leukemia 0.848% | MOLT-4 leukemia -25%

Clc1ccc2c(NCCNc3nc(N4CCOCC4)nc4ccccc34)ccnc2c1
inactive: HCT-15 colon 15.2% | PC-3 prostate 34% | EKVX NSCLC 31.1% | MOLT-4 leukemia 11.7%
active: HT29 colon -69.2% | SNB-75 CNS -94.4% | SNB-19 CNS 5.66% | U251 CNS -93.1% | UACC-62 melanoma -64.9% | LOX IMVI melanoma -83.5% | SK-MEL-28 melanoma -47.5% | SK-MEL-2 melanoma -42.9% | SN12C renal 0.0194% | UO-31 renal -89% | TK-10 renal -88.6% | ACHN renal -44.2% | A498 renal -12.8% | CCRF-CEM leukemia -8.56%

CSc1ccc(-c2ccccc(=O)c2O)cc1
inactive: HCT-15 colon 26.9% | HT29 colon 25.7% | SNB-75 CNS 34.6% | SNB-19 CNS 17.5% | PC-3 prostate 30.9% | SK-MEL-28 melanoma 26.9% | SK-MEL-2 melanoma 15.2% | EKVX NSCLC 11.5% | SN12C renal 11.9% | TK-10 renal 33.4% | A498 renal 36.2%
active: U251 CNS 9.54% | UACC-62 melanoma -23% | LOX IMVI melanoma 9.8% | UO-31 renal -17.8% | ACHN renal 6.58% | CCRF-CEM leukemia 3.72% | MOLT-4 leukemia 2.65%

CC(=O)c1cc2c(N)c(C(=O)Nc3ccccc3)sc2nc1C
inactive: HCT-15 colon 60.3% | HT29 colon 67.3% | SNB-75 CNS 66.8% | SNB-19 CNS 68.4% | U251 CNS 73.5% | PC-3 prostate 81% | UACC-62 melanoma 31.5% | LOX IMVI melanoma 85.4% | SK-MEL-28 melanoma 78.4% | SK-MEL-2 melanoma 33.3% | EKVX NSCLC 70.1% | SN12C renal 90.8% | UO-31 renal 90.8% | TK-10 renal 76.4% | ACHN renal 91.7% | A498 renal 22% | CCRF-CEM leukemia 84.5% | MOLT-4 leukemia 85.6%
